In the library only some 2.4% were active in any assay of this set; here they are far more common.
Pol beta inh: qHTS Assay for Inhibitors of DNA Polymerase Beta. P06746. Pol beta primer extension/strand displacement, fluorescence kinetic. Potency, µM (series often up to 114 µM), usual class: inhibitors. actives 1.3% (n = 340,000)
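Pol beta (10 nM) was preincubated with compound for 15 min at room temperature. The reaction was then started with 50 nM substrate and read immediately and after a further 10 min at room temperature.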
Pol kappa inh: qHTS for Inhibitors of Polymerase Kappa | DNA polymerase kappa (Homo sapiens), Q9UBT6 | purified Pol kappa, fluorescent DNA synthesis assay, 10 min | Potency, µM (titrated, usually from 107 µM), usual class: inhibitors | actives 0.53% (n = 400,000) | AID 588579, 2011
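Kinetic fluorescence readout at 0 and 10 min followed reaction start with substrate at 50 nM final. Beforehand, enzyme (10 nM Pol kappa) stood 15 min with compound at room temperature; buffer-only wells were negative controls.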
Pol eta inh: qHTS for Inhibitors of Polymerase Eta; recombinant Pol eta, fluorescent DNA replication assay; Potency, µM (doses to about 114 µM), hits mostly inhibitors; actives 1.2% (n = 390,000); AID 588591, 2011
Target sequence (Q9Y253 whole entry, looked up): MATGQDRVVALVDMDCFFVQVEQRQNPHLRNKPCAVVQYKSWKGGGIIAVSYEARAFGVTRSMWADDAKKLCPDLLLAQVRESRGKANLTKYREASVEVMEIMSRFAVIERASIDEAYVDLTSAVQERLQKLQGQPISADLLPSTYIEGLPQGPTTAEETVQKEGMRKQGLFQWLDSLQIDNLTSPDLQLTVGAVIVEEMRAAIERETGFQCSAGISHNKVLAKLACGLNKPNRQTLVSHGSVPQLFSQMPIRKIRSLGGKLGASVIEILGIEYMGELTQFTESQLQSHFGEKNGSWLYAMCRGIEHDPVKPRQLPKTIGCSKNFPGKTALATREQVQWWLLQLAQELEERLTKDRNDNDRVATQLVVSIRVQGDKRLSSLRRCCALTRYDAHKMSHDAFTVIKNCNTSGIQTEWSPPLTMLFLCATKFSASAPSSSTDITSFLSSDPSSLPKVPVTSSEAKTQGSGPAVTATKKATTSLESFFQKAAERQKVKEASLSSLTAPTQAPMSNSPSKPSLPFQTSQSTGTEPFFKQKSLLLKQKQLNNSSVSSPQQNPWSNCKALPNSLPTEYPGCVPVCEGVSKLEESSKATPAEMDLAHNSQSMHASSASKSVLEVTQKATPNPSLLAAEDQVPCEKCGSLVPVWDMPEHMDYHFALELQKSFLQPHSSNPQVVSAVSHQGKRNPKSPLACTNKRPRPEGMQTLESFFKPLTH
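Fluorescent replication assay: 50 nM final substrate added after a 15 min room-temperature compound preincubation with 10 nM enzyme. Signal taken at 0 min and again at 10 min.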
WRN helicase inh: qHTS for Inhibitors of WRN Helicase; Potency, µM (titrated, usually from 114 µM), most hits filed as inhibitors; AID 651768, 2012; Bifunctional 3'-5' exonuclease/ATP-dependent helicase WRN (Homo sapiens), Q14191; actives 0.46% (n = 360,000); WRN helicase unwinding, fluorescent forked duplex, kinetic; further: nearly all actives have a fitted effect of over 55% in size
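Fluorescence dequenching readout, ex 525 nm/em 598 nm, kinetic mode: forked duplex DNA (100 nM final) with adjacent fluorophore and quencher unwound by WRN (20 nM final) with 2 mM ATP. Compound preincubation 15 min, room temperature.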
FEN1 inh: qHTS Assay for the Inhibitors of Human Flap endonuclease 1 (FEN1); Recombinant FEN1 flap cleavage, fluorescence, 15 min; Potency, µM (series often up to 114 µM), usual class: inhibitors; actives 0.35% (n = 390,000); AID 588795, 2011; further: nearly all actives have a fitted effect of over 65% in size
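Concentration–response screening of FEN1 (10 nM): 15 min compound preincubation at room temperature, reaction started with 50 nM substrate and read at 0 and 15 min. Corrected, normalized data were fitted by a four-parameter Hill equation.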
POLI inh: qHTS for Inhibitors of Polymerase Iota; Pol iota fluorescent replication assay, 10 min; Potency, µM (highest dose often 115 µM), usual class: inhibitors; AID 588590, 2011; actives 1% (n = 390,000)
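Pol iota at 10 nM preincubated 15 min with compounds at room temperature; reaction started with fluorescent substrate, 50 nM final. Fluorescence read kinetically at 0 and 10 min; buffer-only wells as negative control.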
Hits are given with their value; [ ] = another dose, or the depositor's remark. The call rests on the fitted dose curve; in most records, active means well fitted curve in the direction sought with a large enough effect; inconclusive means small, poorly fitted or top-dose-only effect, or another doubt; inactive means no such curve, though single readings can be large; an effect the other way counts as inactive or inconclusive.

COc1ccc(CCn2c3c(c(=O)[nH]c2=S)CN(CC(C)C)CN3)cc1OC was read as Pol kappa inh inactive, FEN1 inh inactive and POLI inh inconclusive.
O=C(COC(=O)c1ccc(Br)o1)NCc1ccco1 was read as Pol kappa inh inconclusive, Pol eta inh 10µM, WRN helicase inh inconclusive, FEN1 inh inactive and POLI inh 50µM.
For Cc1cc(C)cc(OCC(=O)NNC(=O)c2cc3ccccc3o2)c1 the results were Pol beta inh inactive, Pol kappa inh inactive, Pol eta inh inactive, WRN helicase inh inactive, FEN1 inh inactive and POLI inh inactive.
For COc1ccc(CNC(=O)C2CCN(S(=O)(=O)Cc3ccccc3)CC2)cc1 the results were Pol beta inh 14µM, Pol kappa inh inactive, Pol eta inh inactive, FEN1 inh inactive and POLI inh inactive.
`CCOC(=O)Cc1nnc(NC(=O)c2ncn[nH]2)s1` gave Pol beta inh inactive, Pol kappa inh inactive, Pol eta inh inactive, WRN helicase inh inactive, FEN1 inh inactive and POLI inh 7.08µM.
`O=C(NCc1ccco1)c1cc2ccccc2c(=O)o1` gave Pol beta inh 44.7µM, Pol kappa inh inconclusive, Pol eta inh inconclusive, WRN helicase inh inactive, FEN1 inh inactive and POLI inh inconclusive.
`CCOC(=O)/C(N=Nc1ccc(C(=O)O)cc1[N+](=O)[O-])=C(\C)O` gave Pol beta inh inactive, Pol kappa inh inactive, Pol eta inh inactive, WRN helicase inh inactive, FEN1 inh inactive and POLI inh inconclusive.
For COc1cc(/C=N/NC(=O)c2cc(-c3ccco3)nc3ccccc23)cc(OC)c1O the results were Pol beta inh 50µM, Pol kappa inh inconclusive, Pol eta inh inconclusive, WRN helicase inh inactive[11.6 µM], FEN1 inh inactive and POLI inh 45µM.
Screening COCc1c(C(=O)OCC(=O)c2ccc[nH]2)oc2ccccc12 returned Pol kappa inh inactive, Pol eta inh inactive, WRN helicase inh inactive, FEN1 inh inactive and POLI inh inactive.
COc1ccc(NS(=O)(=O)c2ccc3[nH]c4c(c3c2)CCCCC4)cc1 was read as Pol beta inh inactive, Pol kappa inh inactive, Pol eta inh inactive, FEN1 inh inactive and POLI inh inactive.
`COC(=O)c1ccsc1NC(=O)c1cccc(OC)c1` gave Pol beta inh inactive, Pol kappa inh inactive, Pol eta inh inactive, WRN helicase inh inactive, FEN1 inh inactive and POLI inh 89µM.
`Cc1nc2cc(NC(=O)NCCCO)ccc2o1` gave Pol beta inh inactive, Pol kappa inh inactive, Pol eta inh inactive, WRN helicase inh inactive, FEN1 inh inactive and POLI inh inactive.
Screening Cc1ccc2nc(SCC(=O)Nc3ccc4c(c3)OCCO4)nc(=O)n2c1 returned Pol kappa inh inactive, Pol eta inh inactive, WRN helicase inh inactive, FEN1 inh inactive and POLI inh inactive.
COc1ccc(S(=O)(=O)c2nnn(-c3cc(Cl)c(OC)cc3OC)c2C)cc1 was read as Pol beta inh inactive, Pol kappa inh inactive, Pol eta inh 89µM, FEN1 inh inactive and POLI inh inconclusive.
For O=C1NN(c2ccccc2)C(=O)C1=Cc1ccccc1O the results were Pol eta inh inactive and WRN helicase inh inactive.
For COc1ccccc1-n1c(SCc2cc(=O)oc3cc(O)ccc23)nc2ccccc2c1=O the results were Pol beta inh inconclusive, Pol kappa inh inactive, Pol eta inh 31.6µM, WRN helicase inh inconclusive, FEN1 inh inactive and POLI inh inconclusive.
Screening Cc1c(Cl)cccc1NC(=O)CCS(=O)(=O)c1ccc2c(c1)CC(C)N2C(=O)C1CC1 (stereo not given) returned Pol beta inh inactive, Pol kappa inh inactive, Pol eta inh inactive, FEN1 inh inactive and POLI inh inactive.
CCCn1c(SCC(=O)N2CCc3ccccc3C2)nc(O)cc1=O was read as Pol kappa inh inconclusive, Pol eta inh inactive, WRN helicase inh inactive, FEN1 inh inactive and POLI inh 10µM.
For O=C(Nc1ccc(Cl)cc1)C1CCN(c2nc3ccccc3nc2C(F)(F)F)CC1 the results were Pol beta inh inactive, Pol kappa inh inactive, Pol eta inh inactive, FEN1 inh inactive and POLI inh inactive.
O=C1CC(=O)N(CCNc2ncc(C(F)(F)F)cc2Cl)C(=O)N1 was read as Pol beta inh 56.2µM, Pol kappa inh inconclusive, Pol eta inh inactive, WRN helicase inh inactive, FEN1 inh inactive and POLI inh 25.1µM.
`COc1ccc(CCNC(=O)CCCCn2c(=O)c3ccccc3n(Cc3cc(C)ccc3C)c2=O)cc1OC` gave Pol beta inh inactive, Pol kappa inh inactive, Pol eta inh inactive, FEN1 inh inactive and POLI inh 79.4µM.
O=C(c1cccc(N2C(=O)C3C4C=CC(C4)C3C2=O)c1)N1CCCCCC1 (stereo not given) was read as Pol beta inh inactive, Pol kappa inh inactive, Pol eta inh inactive, WRN helicase inh inactive, FEN1 inh inactive and POLI inh inactive.
CCC(=O)Nc1ccc(NC(=S)NC(=O)/C=C/c2ccccc2)cc1 was read as Pol beta inh 10µM, Pol kappa inh inactive, Pol eta inh inconclusive, WRN helicase inh inconclusive, FEN1 inh inactive and POLI inh inconclusive.
Cc1ccc(NC(=O)C2(C)Cc3ccccc3C(=O)O2)c(C)c1 (stereo not given) was read as Pol beta inh inactive, Pol kappa inh inactive, Pol eta inh inactive, FEN1 inh inactive and POLI inh inactive.
`COc1cccc(Oc2cc(NN3CCCCC3)c([N+](=O)[O-])cc2[N+](=O)[O-])c1OC` gave Pol beta inh 56µM, Pol kappa inh inactive, Pol eta inh inactive, WRN helicase inh inactive, FEN1 inh inactive and POLI inh inconclusive.
For C/C=C/C=C/[C@H]1Cc2cc(O)cc(O)c2O1 the results were Pol beta inh 50.1µM.
CCOC(=O)Cc1cc(=O)n2[nH]c(-c3ccccc3)c(-c3ccccc3)c2n1 was read as Pol beta inh 14.1µM, Pol kappa inh 79.4µM, Pol eta inh 79.4µM, WRN helicase inh inconclusive, FEN1 inh inactive and POLI inh inconclusive.

Screening data (PubChem BioAssay)
